Bioassay records as filed in PubChem.
SENP8 block-1 = inhibitors of human SENP8 protease | Q96LD8 | purified SENP8, Z-RLRGG-aminoluciferin cleavage, luminescence | inhibition, % at 10 µM | 1.2% of 330,000 active | AID 2540; in the data active = inhibition above about 50%
Target sequence (Q96LD8 whole entry, looked up): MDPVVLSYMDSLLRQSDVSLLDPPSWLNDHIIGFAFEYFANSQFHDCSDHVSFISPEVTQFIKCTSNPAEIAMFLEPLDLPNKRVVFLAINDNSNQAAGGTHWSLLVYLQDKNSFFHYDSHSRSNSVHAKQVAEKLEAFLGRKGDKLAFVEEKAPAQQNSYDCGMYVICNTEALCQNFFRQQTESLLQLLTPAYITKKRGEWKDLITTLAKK
HSP90 inh = blocks HSP90-mediated luciferase refolding in reticulocyte lysate; inhibition, % at 5.6 µM; AID 1789; 0.91% of 290,000 active; Rabbit reticulocyte lysate, luciferase refolding luminescence, 3 h;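 active = inhibition above the screen-wide mean plus 3 SD, computed separately per campaign, cut at about 16% in these data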;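 also: 0% = DMSO wells and 100% = 60 µM geldanamycin wells; inhibitors lower the luminescence because luciferase stays unfolded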
SENP8 block-2 = SENP8 (human) protease inhibition. Q96LD8. recombinant SENP8, Nedd8 substrate fluorescence. AID 602440. 0.64% of 360,000 active. inhibition, % at 20 µM; in the data active = inhibition mostly above about 40%, no sharp cut-off; inactive = mostly below about 27%
SENP7 inh = blocks the human protease SENP7; Q9BQF6; recombinant SENP7, Z-RLRGG-aminoluciferin luminescence, 40 min; 1.5% of 330,000 active; AID 434973; inhibition, % at 5 µM;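 active = inhibition above about 50% at the single test dose, limit read from the data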;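 also: plate controls were DMSO with enzyme for no effect and no enzyme buffer wells for full effect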
SENP6 inh = inhibitors of human SENP6 protease; Q9GZR1; Recombinant SENP6 catalytic domain, aminoluciferin luminescence; inhibition, % at 10 µM; 1.8% of 330,000 active;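 active = inhibition above about 50% at the single tested dose, limit read from the data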;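 also: plate controls were DMSO wells with enzyme for no effect and DMSO wells lacking enzyme for full effect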
SENP8 confirm = human SENP8 inhibition, confirmed; inhibition, % at 12.5 µM; Recombinant SENP8, Z-RLRGG-aminoluciferin luminescence, 60 min; shares compounds with SENP7 inh; 40% of 6,200 active;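 active = mean inhibition across replicates above about 50%, limit read from the data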
SENP6 confirm = human SENP6 inhibition, confirmed; 58% of 6,200 active; shares compounds with SENP7 inh; AID 488915; recombinant SENP6, Z-RLRGG-aminoluciferin luminescence; inhibition, % at 12.5 µM
SENP7 confirm = confirmation of human SENP7 protease inhibitors; shares compounds with SENP7 inh; recombinant SENP7, Z-RLRGG-aminoluciferin luminescence, 40 min; inhibition, % at 12.5 µM; 69% of 6,200 active; AID 488917
Casp3 SENP sel = caspase-3 inhibition (SENP selectivity assay); shares compounds with SENP7 inh; purified caspase-3, Z-DEVD-aminoluciferin luminescence, 60 min; inhibition, % at 12.5 µM; 60% of 6,200 active; AID 488918;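 active = mean inhibition above about 50%, limit read from the data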;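 also: plate controls were enzyme with DMSO for no effect and wells without caspase-3 for full effect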
Target sequence (P42574 28-227 limits assumed): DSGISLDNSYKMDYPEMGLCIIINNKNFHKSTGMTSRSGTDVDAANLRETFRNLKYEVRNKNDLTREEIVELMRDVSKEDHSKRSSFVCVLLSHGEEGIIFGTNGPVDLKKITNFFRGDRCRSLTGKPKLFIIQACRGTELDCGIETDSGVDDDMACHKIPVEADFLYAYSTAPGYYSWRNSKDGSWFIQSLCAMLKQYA
SENP luc ctr = luminescence interference (SENP counter-screen) | 39% of 6,200 active | inhibition, % at 12.5 µM | Pre-incubated SENP8/Z-RLRGG-aminoluciferin, luciferase luminescence interference | shares compounds with SENP7 inh;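 active = mean inhibition above about 50% when retested at one dose, limit read from the data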;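 also: plate controls were DMSO wells with completed reaction for no effect and substrate without enzyme for full effect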
Numbers without * were called inactive; i = inactive; / = no result given. In the library only some 2.8% were active in any assay of this set; here they are far more common.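 The calls were made as follows, unless noted: active = mean inhibition above about 50% in the one-dose retest (limit read from the data); inactive = the rest.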

SMILES	SENP8 block-1	HSP90 inh	SENP8 block-2	SENP7 inh	SENP6 inh	SENP8 confirm	SENP6 confirm	SENP7 confirm	Casp3 SENP sel	SENP luc ctr
Cc1ccc(CN2CCNC(=O)C2CC(=O)N(C)C2CCCCC2)o1 (stereo not given)	1.6	-2.0	1.7	-1.1	-23.4	/	/	/	/	/
Cc1cccc(C#Cc2ccccc2)n1	84.3*	/	5.2	90.1*	91.2*	-8.0	73.2*	96.3*	82.5*	8.5
Cc1ccsc1/C=C1\CCC(C2CCCC2)C1=O (stereo not given)	85.1*	0.0	14.4	83.2*	96.8*	76.4*	80.9*	92.2*	79.7*	69.6*
O=C(O)c1cccc(-n2cc(-c3cccc(C(F)(F)F)c3)cn2)c1	78.1*	7.9	21.6	59.2*	85.3*	-5.9	86.9*	96.9*	11.4	90.9*
Cc1cc(C)c2sc(NC(=O)C3=COCCO3)nc2c1	44.7	5.3	-27.0	62.4*	66.8*	44.1	65.1*	88.8*	56.5*	44.7
Cc1ccc(N=Nc2c(O)n(CN3CCOCC3)c3ccccc23)cc1	77.6*	-4.1	6.4	84.3*	66.7*	32.6	88.1*	97.9*	62.6*	25.5
CCOc1c2ccc(C(=O)NCc3ccc(OC)cc3)cc2nn1CCOC	-1.7	-1.7	i	-2.2	3.4	/	/	/	/	/
c1cncc(-c2nc3cc4ccccc4cc3[nH]2)c1	89.2*	2.4	-262.6	0.9	89.8*	86.7*	89.3*	100.1*	88.5*	61.7*
Cc1csc(Nc2ccc(C(=O)O)cc2)n1	-10.8	1.0	-6.9	-11.6	-3.7	/	/	/	/	/
CC(=O)c1ccc(N(C)C)cc1	-5.6	-0.7	1.3	-15.3	-10.1	/	/	/	/	/
CCCS(=O)(=O)c1c(S(=O)(=O)CCC)c2c(C(N)=O)cccn2c1C(=O)c1ccc(F)cc1	-14.2	0.5	0.0	-4.3	-14.1	/	/	/	/	/
CC(C)c1ccc(-n2nc3ccc(N)cc3n2)cc1	72.6*	1.3	-419.5	28.9	88.3*	1.1	88.4*	97.9*	55.7*	20.1
NC(=O)c1ccccc1N/C=C/C(=O)c1ccco1	47.9	-0.8	-398.0	41.7	72.6*	71.8*	69.3*	86.9*	86.1*	71.6*
Cc1cc(C(=O)Nc2ccc(N3CCOCC3)c(Cl)c2)c(C)o1	56.7*	-2.3	22.7	57.5*	76.8*	71.2*	69.1*	87.8*	76.9*	74.5*
Cc1nnc(NC(=O)CSc2nc3ccccc3o2)s1	-4.6	1.0	-0.2	-0.3	0.6	/	/	/	/	/
COc1ccc(N(CC(=O)N2CCN(C)CC2)S(=O)(=O)c2ccccc2)cc1OC	-0.6	1.8	32.9	0.4	-4.1	/	/	/	/	/
COc1cc(OC)cc(-c2cc3ncccc3cn2)c1	29.0	/	-14.4	53.4*	42.9	18.6	21.5	67.9*	66.0*	51.3*
COc1ccc(N=Cc2sc(O)c3ccccc23)cc1	79.2*	2.9	-2.8	69.8*	61.5*	92.9*	92.2*	99.9*	73.2*	81.4*
C/C(=N\NC(=O)c1ccco1)c1ccc(NC(=O)c2ccccc2)cc1	-4.4	-1.2	-13.9	-3.9	9.3	/	/	/	/	/
CCCCOC(=O)CCN1C(=O)/C(=C2\SC(=S)N(CCC(=O)OCCCC)C2=O)SC1=S	-10.0	-2.6	11.3	-9.8	8.0	/	/	/	/	/
COc1ccc(-c2nnc(-c3ccccc3)o2)cc1OC	34.8	-0.4	-304.1	63.7*	58.4*	49.5	49.5	83.7*	76.5*	68.0*
CCCCc1cc(=O)oc2cc(C)cc(OC(C)C(=O)NCc3cccnc3)c12 (stereo not given)	4.0	4.5	-169.5	-7.3	-6.6	/	/	/	/	/
Cc1cc(NC(=O)COC(=O)c2ccccc2Cl)no1	8.4	/	13.5	7.4	-4.4	/	/	/	/	/
CNc1ccccc1	8.5	/	12.8	3.8	-4.4	/	/	/	/	/
O=C(Nc1ccc2c(c1)OCO2)c1cccc(Cl)c1	81.1*	-1.5	9.6	92.2*	92.1*	-5.6	86.6*	98.5*	89.6*	74.0*
SMILES	SENP8 block-1	HSP90 inh	SENP8 block-2	SENP7 inh	SENP6 inh	SENP8 confirm	SENP6 confirm	SENP7 confirm	Casp3 SENP sel	SENP luc ctr
O=C(CSc1nc2[nH]ncc2c(=O)n1-c1ccccc1)c1ccc2c(c1)OCCO2	-16.3	-1.7	8.2	0.7	-1.4	/	/	/	/	/
O=C(NCc1ccccc1Br)c1ccncc1	-6.9	1.9	4.6	-0.3	-0.3	/	/	/	/	/
Cc1ccc(NCc2nc3ccccc3n2C)cc1	12.3	1.9	-76.5	3.5	38.7	/	/	/	/	/
C/C(=N\NC(=O)c1ccco1)c1ccc(-c2ccccc2)cc1	55.4*	-2.1	11.5	84.6*	66.6*	8.1	34.2	45.4	37.1	15.5
COc1ccc(NS(=O)(=O)c2cn(C)cn2)cc1Cl	-6.2	-2.4	6.5	-10.9	-12.4	/	/	/	/	/
O=C(O)COc1ccccc1/C=N/NC(=O)CSc1nnc(SCc2ccc(Cl)cc2)s1	45.0	-2.9	25.6	8.8	65.6*	35.6	48.9	67.1*	19.3	2.6
CC(C)S(=O)(=O)c1ccc(C(=O)Nc2ccc(F)cc2F)cn1	-4.5	0.9	11.0	1.8	13.5	/	/	/	/	/
Cc1ccc(NC(=O)/C(Cl)=C/c2ccccc2)cc1C	67.0*	4.7	13.8	80.7*	86.2*	2.0	80.5*	95.5*	53.7*	37.4
CCOc1cc(N2CCOCC2)c(OCC)cc1NC(=O)CSc1ncccn1	-0.5	1.0	7.2	3.2	7.7	/	/	/	/	/
CCNC(=S)NNC(=O)Cn1c(=O)c2c(ncn2CCOC)n(Cc2ccccc2)c1=O	2.8	-6.1	7.0	3.1	12.2	/	/	/	/	/
c1ccc(-c2cc(-c3ccccc3)on2)cc1	87.4*	4.9	32.3	97.6*	-9.6	5.1	84.9*	48.2	56.5*	45.3
Nc1ccc2oc(C3CCCCC3)nc2c1	0.3	-1.8	-87.1	7.5	13.2	/	/	/	/	/
N/C(=N\OC(=O)c1ccccc1Cl)c1ccncc1	36.8	-2.8	14.0	49.0	14.8	/	/	/	/	/
COC(=O)c1sccc1N/N=C/c1cccc(Oc2ccccc2)c1	94.9*	16.9*	-98.7	96.9*	63.1*	30.4	53.2*	34.3	94.2*	9.0
COc1cc2c3c(c1)c(C1=NC(=S)NC1=O)c(O)n3C(C)(C)C=C2C	-2.7	2.3	29.8	-3.6	-2.1	/	/	/	/	/
c1csc(-c2cnc3ccccc3n2)c1	30.6	-3.4	-281.5	58.9*	67.4*	12.1	54.3*	83.3*	58.5*	11.2
Cc1cccc(NC(=O)c2cc(-c3ccc(C)c(C)c3O)n[nH]2)c1	19.6	0.0	30.9	85.6*	40.4	8.1	14.7	94.6*	59.4*	54.2*
Cc1ccnc(Nc2nc(-c3ccccc3)cs2)c1	80.5*	1.8	14.4	85.4*	90.4*	12.7	64.5*	84.6*	44.1	-4.2
O=C(Nc1ccc(NC(=O)c2ccc(Cl)cc2Cl)cc1)c1ccc2c(c1)OCO2	-0.6	4.0	-63.7	-7.2	-11.1	/	/	/	/	/
